Measurements published in PMC12215968.

What follows are substances tested against Ubiquitin-ribosomal protein eS31 fusion protein (UniProt P62979) (assay: cross-link between two proteins; cross-linking mass spectrometry).

Listed as a hit, yes:
Ubiquitin-conjugating enzyme E2 N, P61088
Ubiquitin-conjugating enzyme E2 K, P61086
Ubiquitin carboxyl-terminal hydrolase 5, P45974
